Molecules are shown by their SMILES. Values without a mark were called inactive. No rule for the calls is given here.

From PubChem BioAssay come the findings set out here.

The target in the experiment is Pantothenate synthetase (Mycobacterium tuberculosis (strain ATCC 25618 / H37Rv)) (UniProt P9WIL5). In words: Coupled enzyme confirmation of inhibitors against recombinant Mtb PanC (AID 375).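 Also: 0% = full reaction with vehicle and 100% = no enzyme background.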 As to conditions: coupled enzyme assay; at 10 µM, hits give high values.
Chain of Pantothenate synthetase (Mycobacterium tuberculosis (strain ATCC 25618 / H37Rv)) (P9WIL5 whole entry, looked up): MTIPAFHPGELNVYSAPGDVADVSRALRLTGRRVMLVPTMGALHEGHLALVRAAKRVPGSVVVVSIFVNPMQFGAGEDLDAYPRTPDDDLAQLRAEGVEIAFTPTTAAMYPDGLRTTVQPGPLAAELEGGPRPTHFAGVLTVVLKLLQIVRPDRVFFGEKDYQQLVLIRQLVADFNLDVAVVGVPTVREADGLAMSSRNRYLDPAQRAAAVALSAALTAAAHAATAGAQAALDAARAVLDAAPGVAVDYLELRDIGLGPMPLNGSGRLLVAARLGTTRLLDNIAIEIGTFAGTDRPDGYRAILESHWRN
In the case of `O=C(Nc1ccc2c(c1)OCCO2)C1CCCN(S(=O)(=O)c2cnc[nH]2)C1` (stereo not given), the inhibition – broadly, how much of the control response was suppressed – is 0%.

`CN(C)C(CNC(=O)Nc1cccc(Cl)c1)c1cccnc1` (stereo not given): the inhibition is 0%.

For the compound `CCCCN(c1ccccc1)S(=O)(=O)c1ccc2c(c1)CCN2C(=O)CCC(=O)O`, the inhibition was 0%.

On to `COc1cc(NC2c3ccccc3C(=O)N2c2ccc(C)cn2)cc(OC)c1OC` (stereo not given), for which the inhibition was 0%.

Regarding `CCc1nn(CC(=O)N2CCN(Cc3ccc4c(c3)OCO4)CC2)c(=O)c2cc3occc3n12`, the inhibition is 5%.

In the case of `CCOc1ccc(NCCC(=O)c2ccc3c(c2)OCO3)cc1`, the inhibition is 1%.

Take `CC(=O)N1CCN(c2ccc(NC(=O)c3ccc(C(C)(C)C)cc3)cc2)CC1`: the inhibition is 0%.

Regarding `O=C(c1ccc(Br)o1)N1CCN(c2ccc3nnc(-c4ccccc4)n3n2)CC1`, the inhibition was 1%.

For the compound `COc1cccc(C2CC(=O)Nc3c2c(=O)n(C)c(=O)n3C)c1OC` (stereo not given), the inhibition is 6%.

`CCc1nnc(NC(=O)c2ccc(S(=O)(=O)NCC(C)C)cc2)s1`: the inhibition is 0%.

Regarding `Cc1noc(/C=C/N(C)C)c1S(=O)(=O)N1CCCC(C(=O)NCCC2=CCCCC2)C1` (stereo not given), the inhibition is 0%.

For `CC(=O)OCC(=O)[C@@]1(O)[C@H](C)C[C@H]2[C@@H]3CCC4=CC(=O)C=C[C@]4(C)[C@@]3(F)[C@@H](O)C[C@@]21C`, the inhibition is 4%.

For `CCOC(=O)c1ccc(N=Cc2nc(-c3ccccc3)oc2OC(C)=O)cc1`, the inhibition is 0%.

Take `CSc1ccc(S(=O)(=O)Nc2cccc(F)c2)cc1`: the inhibition was 0%.

`Cn1c(=O)cc(SCC(=O)NCc2cccnc2)c2ccccc21`: the inhibition is 4%.

`Cc1cc2oc(=O)cc(C)c2c(=O)o1`: the inhibition is 4%.

In the case of `COc1ccccc1C(=O)NCC(c1cccnc1)N(C)C` (stereo not given), the inhibition was 0%.

`COc1ccccc1NC(=O)C1=C(C)Nc2ncnn2C1c1ccc(C)o1` (stereo not given): the inhibition was 10%.

For `CCOC(=O)c1cnn(-c2ncnc3c2cnn3Cc2ccccc2)c1N`, the inhibition is 5%.

With `COCCN(Cc1cc2cc3c(cc2n2nnnc12)OCO3)C(=O)c1ccccc1F`, the inhibition was 2%.

Regarding `NC(=O)c1c(-c2ccccc2)oc2ccc(O)cc12`, the inhibition was 0%.

For `CCOc1ccc(C2CC(=O)NC3=C2C(=O)CCC3)cc1Cl` (stereo not given), the inhibition was 0%.

`O=C(Cc1c(F)cccc1Cl)Nc1ccncc1`: the inhibition was 6%.

With `CCCC(=O)Nc1ccc(NC(=O)c2cccs2)cn1`, the inhibition was 5%.

For the compound `COC1CCCCC1NS(=O)(=O)c1ccccc1` (stereo not given), the inhibition is 0%.

As to `CCCNC(=O)C1CC(=O)N(c2ccc(OCC(=O)Nc3cc(C)cc(C)c3)cc2)C1` (stereo not given), the inhibition was 0%.

Regarding `O=C(O)c1[nH]nc2c1COc1ccccc1-2`, the inhibition was 6%.

As to `O=C(NCCSc1c[nH]c2ccccc12)c1ccc(Br)o1`, the inhibition is 1%.

Regarding `CCOC(=O)C1CCCN(C(=O)c2ccc(CS(=O)(=O)Cc3ccccc3C)o2)C1` (stereo not given), the inhibition was 3%.

As to `Cc1cccc(NC(=O)COc2ccc(Br)cc2)n1`, the inhibition is 0%.

With `O=c1oc2ccccc2c(O)c1C=NCc1ccccn1`, the inhibition is 0%.

With `Cc1cccc(OCCCc2c(C)n[nH]c2C)c1`, the inhibition is 0%.

For the compound `Cc1nc2ccc(S(=O)(=O)NC(C(=O)NCc3cccs3)C(C)C)cc2s1` (stereo not given), the inhibition was 0%.

Turning to `Cc1nc(NC(=O)C2CC3CCCC(C2)C3=O)sc1C` (stereo not given), the inhibition is 0%.

On to `Cn1c(=O)c2ccccc2n(Cc2ccccc2F)c1=O`, for which the inhibition was 0%.

Take `CCCCNC(=O)Cn1c(=O)n(C)c2ccccc21`: the inhibition was 0%.

As to `CCOc1ccc(C(=O)N2CCC(C(=O)c3ccc4c(c3)OCCO4)CC2)cc1`, the inhibition was 7%.

Take `Cc1cc(C)n2nc(SCc3cc(=O)n4ccccc4n3)nc2n1`: the inhibition is 0%.

For `CCS(=O)(=O)N1CCCC(C(=O)NCCc2ccc(OC)c(OC)c2)C1` (stereo not given), the inhibition is 4%.

On to `N#CCCNCC1(c2ccccc2)CCCC1`, for which the inhibition is 7%.
